According to ChEMBL document CHEMBL1201862, “PubChem BioAssay data set” (2004):
In all, about 400,000 compounds went through this assay and about 2,100 (0.53%) were called active. Inconclusive results (about 14%) are left out. No rule for the calls is given here. The entries come from a sample that favours actives as a whole.

Target: Ataxin-2 (Homo sapiens) (UniProt Q99700)
Assay: qHTS for Inhibitors of ATXN expression.
Format: functional

Sequence of Ataxin-2 (Homo sapiens) (Q99700 whole entry): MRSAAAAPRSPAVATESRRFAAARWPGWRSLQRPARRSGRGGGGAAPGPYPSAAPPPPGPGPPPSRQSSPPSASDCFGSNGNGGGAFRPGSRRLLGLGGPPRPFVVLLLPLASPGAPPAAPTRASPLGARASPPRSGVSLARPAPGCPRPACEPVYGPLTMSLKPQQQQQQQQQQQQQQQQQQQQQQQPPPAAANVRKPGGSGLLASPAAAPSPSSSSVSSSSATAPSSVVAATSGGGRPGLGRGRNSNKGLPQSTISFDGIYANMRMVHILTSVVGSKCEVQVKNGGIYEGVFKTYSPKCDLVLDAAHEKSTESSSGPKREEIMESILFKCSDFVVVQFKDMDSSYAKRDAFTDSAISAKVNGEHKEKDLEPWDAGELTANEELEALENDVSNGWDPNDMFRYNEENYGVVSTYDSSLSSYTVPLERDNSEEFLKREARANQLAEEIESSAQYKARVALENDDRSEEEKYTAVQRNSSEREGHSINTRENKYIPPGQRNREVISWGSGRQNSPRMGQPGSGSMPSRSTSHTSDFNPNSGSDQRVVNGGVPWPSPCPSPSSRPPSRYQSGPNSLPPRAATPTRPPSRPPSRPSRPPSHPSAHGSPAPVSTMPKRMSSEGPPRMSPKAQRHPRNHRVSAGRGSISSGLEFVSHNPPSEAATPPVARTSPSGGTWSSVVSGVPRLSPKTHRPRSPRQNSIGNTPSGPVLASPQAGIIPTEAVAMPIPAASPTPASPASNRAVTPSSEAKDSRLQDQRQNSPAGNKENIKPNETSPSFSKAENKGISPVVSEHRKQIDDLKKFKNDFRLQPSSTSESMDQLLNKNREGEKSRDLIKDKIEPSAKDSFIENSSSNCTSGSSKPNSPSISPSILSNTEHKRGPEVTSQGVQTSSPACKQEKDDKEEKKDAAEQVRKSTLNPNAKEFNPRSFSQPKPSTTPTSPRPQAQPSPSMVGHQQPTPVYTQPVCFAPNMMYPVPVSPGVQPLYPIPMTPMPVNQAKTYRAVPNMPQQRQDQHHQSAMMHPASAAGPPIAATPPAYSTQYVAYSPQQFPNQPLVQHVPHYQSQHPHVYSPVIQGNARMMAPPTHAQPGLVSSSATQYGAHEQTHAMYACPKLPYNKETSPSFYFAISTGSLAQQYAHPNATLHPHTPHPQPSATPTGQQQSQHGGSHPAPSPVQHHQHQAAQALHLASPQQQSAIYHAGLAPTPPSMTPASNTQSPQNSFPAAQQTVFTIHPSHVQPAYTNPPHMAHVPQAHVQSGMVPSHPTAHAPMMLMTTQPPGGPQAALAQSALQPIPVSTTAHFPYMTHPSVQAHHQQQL

Row | Structure (SMILES) | Potency
1 | CCOc1cc(Br)c(/C=C2/C(=O)N(C)C(=S)N2CC(=O)OC)cc1OC | inactive
2 | CCN(C(=O)CSc1nnc(C2CC2)n1-c1ccccc1)C1CCS(=O)(=O)C1 (stereo unspecified) | inactive
3 | CC(=O)N1Cc2cc(C(=O)NCc3cccc(F)c3)nc(-c3cccc(C4=CCCCC4)c3)c2[C@H]1CCO | 35.5 µM (active)
4 | Cc1nc(Cl)c2c(n1)N=C1CCCC(O)=C1O2 | inactive
5 | COC(=O)C1=C(C)N(Cc2ccccc2)C(NCCc2c[nH]c3ccccc23)=N[C@H]1c1cccc(C(F)(F)F)c1 | 25.1 µM (active)
6 | O=C1c2cccc3c(O)ccc(c23)C(=O)N1Cc1ccccc1 | inactive
7 | Nc1cc(O)nc(SCC(=O)N2CCN(S(=O)(=O)c3ccc4ccccc4c3)CC2)n1 | inactive
8 | COc1ccc(NC(=O)c2sc3nc(N4CCOCC4)c4c(c3c2N)CCCC4)cc1 | inactive
9 | CCc1noc(C)c1C(=O)NNC(=O)COc1ccc(Br)cc1 | inactive
10 | O=C(NCCc1ccc(F)cc1)c1cccc2c1C(=O)c1ccc(N3CCC(Cc4ccccc4)CC3)cc1S2(=O)=O | inactive
11 | CC(C)(C)C1CCC(CN2C(Nc3ccccc3)=NC[C@@H]2Cc2ccccc2)CC1 (stereo partly specified) | 25.1 µM (active)
12 | CC(=O)/N=c1\c(C#N)cc2c(=O)n3ccccc3nc2n1CCCOC(C)C | inactive
13 | COc1ccc(-c2cc(C(F)(F)F)nc(S(=O)(=O)CCCC(=O)Nc3cccc(O)c3)n2)cc1OC | 15 µM (active)
14 | c1cncc(-c2nc(N3CCOCC3)c3c4c(sc3n2)CCC4)c1 | inactive
15 | CCCn1c(N)c(C(=O)CSc2nncs2)c(=O)[nH]c1=O | inactive
16 | Cc1cccc(C)c1Nc1sc(C(=O)c2ccccc2)c(N)c1C(=O)Nc1ccc(F)cc1 | 28.2 µM (active)
17 | Cc1nn(C)c(C)c1N1C(=O)c2cccc3c(Br)ccc(c23)C1=O | inactive
18 | CCCC(=O)NC(N=C(S)Nc1ccc(N=Nc2ccccc2)cc1)C(Cl)(Cl)Cl (stereo unspecified) | 22.4 µM (active)
19 | CCN(CC)c1cc(C)c2cc(NC(=O)/C=C/c3ccccc3Cl)ccc2n1 | 28.2 µM (active)
20 | CCOc1ccc(-n2cc(C(=O)c3cc(Cl)ccc3O)cc(C#N)c2=O)cc1 | inactive
21 | COc1cc2c3nnc(-c4ccccc4)c-3cn(Cc3ccccc3F)c2cc1OC | inactive
22 | O=c1c2ccccc2sn1-c1ccccc1 | 28.2 µM (active)
23 | COC1(OC)C(/C=C/c2ccc(Cl)cc2)C(C#N)(C#N)C1(OC)OC (stereo unspecified) | 31.6 µM (active)
24 | Cc1nnc(SC(=O)N2c3ccccc3Sc3ccccc32)s1 | 25.1 µM (active)

Row | Structure (SMILES) | Potency
25 | Cc1cc(C)c2nc(NCCCNC(S)=NCCCN(C)C)c(C#N)cc2c1 | inactive
26 | COc1ccc(C2CC(c3ccncc3)=NN2c2ccc(S(N)(=O)=O)cc2)cc1 (stereo unspecified) | inactive
27 | CCOC(=O)CN1C(=O)CC(c2ccc([N+](=O)[O-])cc2)C1=O (stereo unspecified) | inactive
28 | COc1ccc(-n2c(-c3cccc(OC)c3)nc(=S)c3c2CCCC3)cc1 | 25.1 µM (active)
29 | Cc1ccc(OCCCCCCN2CCNCC2)cc1 | inactive
30 | COc1ccc2c(c1)CCCC21SC(NC(C)=O)=NN1C(C)=O (stereo unspecified) | inactive
31 | Cc1cc(N2CCN(C)CC2)nc2ccc(NC(=O)CCC3CCCC3)cc12 | inactive
32 | COc1ccc(Cc2c(-c3ccco3)nc3ccc(Br)cn23)c(C)c1 | 20 µM (active)
33 | CCN(CC)C(=O)CSC(Nc1cccc(F)c1)=C(C#N)C#N | inactive
34 | CCc1cc(CNC(=O)CC2C(=O)NCCN2Cc2ccc(-c3ccccc3)cc2)on1 (stereo unspecified) | 35.5 µM (active)
35 | O=C(NCCS(=O)(=O)N1CCN(c2ccccc2)CC1)C1CCCCC1 | inactive
36 | C/C=C(\C)C(=O)OC1CC(C)(C)C[C@H]2C3=CC[C@@H]4[C@@]5(C)CCC(O[C@@H]6O[C@@H](C(=O)O)[C@@H](O)C(O[C@@H]7OC[C@H](O)[C@@H](O)[C@@H]7O[C@@H]7OC(CO)C(O)[C@@H](O)[C@@H]7O)C6O[C@@H]6OC(CO)C(O)C(O)C6O)[C@@](C)(CO)[C@@H]5CC[C@]4(C)[C@]3(C)CC(O)[C@@]12CO (stereo partly specified) | 31.6 µM (active)
37 | O=C(Cn1ncc2c1-c1ccccc1OC2)Nc1ccc(Cl)cn1 | inactive
38 | CCCCn1c(C2CCCCC2)nc2cc3nc(O)c(C(C)C)nc3cc21 | 35.5 µM (active)
39 | CCN(Cc1ccc(OC)c(F)c1)C(=O)/C=C/c1ccc(S(=O)(=O)N2CCOCC2)cc1 | inactive
40 | Cc1ccc(-c2nnc(NC3CCCCC3)c3ccccc23)cc1S(=O)(=O)N1CCN(C)CC1 | 11.2 µM (active)
41 | COc1cc(OC)cc(N2C(=O)CSCC2=O)c1 | inactive
42 | N=c1oc2cc(O)ccc2cc1C(=O)Nc1nc2ccccc2s1 | inactive
43 | Cc1ccc(S(=O)(=O)N2CCCCC2)cc1C(=O)Nc1ccc(S(=O)(=O)Nc2ncccn2)cc1 | inactive
44 | COc1cccc(/C=C2/CCC(CN(C)C)C2=O)c1 (stereo unspecified) | 9.47 µM (active)
45 | Cc1ccc(Nc2nc(Cl)c(C=O)s2)cc1Cl | inactive
46 | C=C(C)CNC(=O)c1ccc2nc(Cc3ccc(OC)cc3)oc2c1 | inactive
47 | CC1CCCCN1S(=O)(=O)c1ccc(C(=O)N(CCCN(C)C)c2nc3ccc(Br)cc3s2)cc1 (stereo unspecified) | 39.8 µM (active)
48 | CCCCOC(=O)c1ccc(NC(=O)/C(C#N)=C/c2ccc(-c3ccccc3)o2)cc1 | inactive

Row | Structure (SMILES) | Potency
49 | CC(=O)Nc1ccc(NC(=O)C(C)OC(=O)/C=C/c2cccs2)cc1 (stereo unspecified) | inactive
50 | O=C(CCS(=O)(=O)c1ccccc1)N(CCCN1CCOCC1)c1nc2c(F)cccc2s1 | 31.6 µM (active)
51 | COc1ccc(-c2c(C)c3ccc(O)c(CN4CCCCC4)c3oc2=O)cc1OC | inactive
52 | C=CCc1ccc(O)c(-c2ccc(O)c(CC=C)c2)c1 | 28.2 µM (active)
53 | NC(c1ccccc1)c1csc(NC(=O)Nc2ccc(OC(F)(F)F)cc2)n1 (stereo unspecified) | 39.8 µM (active)
54 | CN(C)S(=O)(=O)Oc1ccsc1C(=O)Nc1ccc(Br)cc1 | inactive
55 | CSc1ccc(NC(=O)NCCCN2CCC(Cc3ccccc3)CC2)cc1 | 39.8 µM (active)
56 | O=c1c2cc(NC(=S)N3CCC(N4CCCCC4)CC3)ccc2nc2n1CCCCC2 | inactive
57 | CCOC(O)=C(C(C)=N)C1CC(=O)NC1=O (stereo unspecified) | inactive
58 | CCc1c(C)c2ccc(O)c(CN3CCCC3)c2oc1=O | inactive
59 | COc1ccc(C(=O)NCCNc2nc3c(C)cccc3cc2C#N)cc1 | inactive
60 | O=C(CC1CCCCC1)NCc1nc(-c2ccccc2)no1 | inactive
61 | CCOc1ncccc1C(=O)NC(C)CCc1ccccc1 (stereo unspecified) | inactive
62 | CC(=O)N1c2c(cc(Br)cc2S(=O)(=O)NCc2ccc(C)cc2)CC1C (stereo unspecified) | inactive
63 | CC1CCN(C(=O)c2cc(Cl)ccc2NC(=O)c2ccco2)CC1 | inactive
64 | COc1ccc(-c2cc(C(F)(F)F)n3ncc(C(=O)N4CCCCC4c4cccnc4)c3n2)cc1 (stereo unspecified) | inactive
65 | Cc1cc2[nH]c3c(c[n+](C)c4ccccc34)c2cc1C | 31.6 µM (active)
66 | CCC(=O)Nc1c(-c2ccccc2)c(=O)c2ccccc2n1C | inactive
67 | COc1cc(O)ccc1-c1nc2cc(C)ccn2c1Nc1ccccc1C | 35.5 µM (active)
68 | COc1ccc(CC(=O)NC2CCCc3ccccc32)cc1 (stereo unspecified) | inactive
69 | O=C(N/N=C/c1sc2ccccc2c1O)c1cccc2ccccc12 | inactive
70 | O=C(Cn1c(SCCOc2ccc(Cl)cc2)nc2ccccc21)N1CCCCC1 | 39.8 µM (active)
71 | CC(NCc1cccc(OCc2ccccc2)c1)C(O)c1ccccc1 (stereo unspecified) | 25.1 µM (active)
72 | CCCCCc1c(-c2cccc(Br)c2)ncn1CCc1ccccc1OC | 39.8 µM (active)

Row | Structure (SMILES) | Potency
73 | O=C(C1CCCCC1)N1CCC(O)(c2ccc(Cl)cc2)CC1 | inactive
74 | COc1ccc2c(c1)c(=O)oc1cc(O)ccc12 | inactive
75 | CCOC(=O)C(CC)Sc1ccc2nnc(-c3cccnc3)n2n1 (stereo unspecified) | inactive
76 | CSc1nnc(NC(=O)c2nc(S(=O)(=O)Cc3ccccc3)ncc2Cl)s1 | 28.2 µM (active)
77 | NNC(=O)c1oc2nc(-c3ccccc3)cc(-c3ccco3)c2c1N | inactive
78 | C[C@@H]1CN([C@@H](C)CO)C(=O)CCCn2nncc2CO[C@H]1CN(C)Cc1ccc(-c2ccccc2)cc1 | 28.2 µM (active)
79 | Clc1ccc(SCc2csc(N3CCOCC3)n2)cc1 | inactive
80 | Cc1ccc(O)c(-c2n[nH]c3c2C(c2ccccc2F)N(Cc2ccco2)C3=O)c1 (stereo unspecified) | 39.8 µM (active)
81 | Cc1ccc(S(=O)(=O)N2CCN(C(=O)CCn3cncn3)CC2)cc1C | inactive
82 | c1ccc(CN2CCN(CCCNc3ccc4nnc(-c5ccccc5)n4n3)CC2)cc1 | 22.4 µM (active)
83 | O=C(O)c1ccc(N/N=C/c2ccc(-c3cc(Cl)ccc3Cl)o2)cc1 | inactive
84 | CC(=O)Nc1nnc(COc2ccc(Cl)cc2)s1 | inactive
85 | O=C1NC2c3c(I)sc(I)c3C(=O)C2O1 (stereo unspecified) | 39.8 µM (active)
86 | Nc1c2ccccc2nc2ccccc12 | inactive
87 | C=C1C(=O)O[C@@H]2C[C@@H](C)[C@@H]3C=CC(=O)[C@@]3(C)[C@@H](OC(C)=O)[C@H]12 | 8.91 µM (active)
88 | C[C@@H]1C(c2cccc(Cl)c2)=NN(c2ccccc2)[C@H]1C(=O)N1CCOC1=O | inactive
89 | O=c1c2ccccc2n(CC(O)CN2CCCCC2)c2ccccc12 (stereo unspecified) | inactive
90 | COc1ccc(NC(=O)CSc2n[nH]c(C(C)C)n2)c([N+](=O)[O-])c1 | inactive
91 | O=C(Nc1ccc2cccnc2c1)c1ccc(Br)cc1 | inactive
92 | Cc1ccc2cccc(NS(=O)(=O)c3ccccc3)c2n1 | inactive
93 | C[C@H]1CCCCO[C@@H](CN(C)S(=O)(=O)c2ccc(Cl)cc2)[C@@H](C)CN([C@@H](C)CO)C(=O)c2cc(NS(=O)(=O)c3ccccc3)ccc2O1 | 31.6 µM (active)
94 | O=C1NC(=O)/C(=C\c2ccc(OCc3cccc([N+](=O)[O-])c3)cc2)N1 | inactive
95 | COc1cccc(C2=CC(c3ccccc3F)n3ncc(C(=O)Nc4ccc(F)cc4)c3N2)c1 (stereo unspecified) | inactive
96 | CCN(CC)c1ccc(C(=O)c2cnc(/N=C/N(C)C)s2)cc1 | inactive
